The nature of assay [1]: yeast TOR pathway RPL19A-GFP modulators, primary screen, cell-based, S. cerevisiae, multiplex flow cytometry (AID 1862; in the data active = percent of DMSO control GFP below about 86%;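 note: lower values mimic rapamycin by blocking the RPL19A rise seen in DMSO cells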). The settings on record: S. cerevisiae RPL19A-GFP strain, flow cytometry fluorescence, 3 h; at 10 µM; stronger effect = lower value.
Assay [2] in a line: modulators of MEP2-GFP levels in yeast, primary screen, S. cerevisiae, multiplex flow cytometry (AID 1867;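 active = GFP response, as percent of the DMSO control, above the screen-wide mean plus 3 SD, about 139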;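 note: median GFP channel fluorescence of barcode-gated MEP2-GFP cells measured by flow cytometry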). The note with it: S. cerevisiae MEP2-GFP strain, 3 h, at 10 µM, stronger effect = higher value, 100% means same as DMSO wells.
Assay [3] in a line: modulators of CIT2-GFP expression in yeast, primary screen, S. cerevisiae, GFP fusion, multiplex flow cytometry (AID 1870;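 active = percent response above a set limit, the screen-wide mean plus 3 SD, cut at about 130% in these data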;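 note: barcoded CIT2-GFP strain pooled with four other GFP strains with rapamycin as positive control; median GFP fluorescence per well over plate mean of DMSO wells so 100% = DMSO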). The note with it: 3 h, at 10 µM, stronger effect = higher value.
A short description of assay [4]: modulators of LAP4-GFP expression in yeast, primary screen, S. cerevisiae, multiplex flow cytometry (AID 1873;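 active = GFP signal, as percent of the solvent control, above the screen mean plus 3 SD, about 149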). The note with it: 3 h, at 10 µM, stronger effect = higher value. A general note: A flow cytometer gives signals particle by particle.
The nature of assay [5]: modulators of AGP1-GFP expression in yeast TOR pathway, primary screen, cell-based, multiplex flow cytometry, S. cerevisiae (AID 1887;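 active = GFP signal above the screen-wide mean plus 3 SD, that is over about 124.5% of the solvent control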;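 note: AGP1-GFP fusion strain of S. cerevisiae within a five-strain barcoded multiplex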). The settings on record: 3 h, at 10 µM, stronger effect = higher value.
Assay [6] is described as follows: inhibitors of CD8+ T cell-vesicle binding, pilot screen, LFA-1/ICAM-1 modulator project, MLPCN validation set, flow cytometry (AID 2523;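 active = response below a set limit, under 55% cells CD8-positive and vesicle-bound, and CD8 cells' 90th-percentile brightness under 279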;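 for vesicle binding response: mean PE anti-B7-1 fluorescence of CD8+ cells relative to row control; 100% = QL9-loaded vesicles with DMSO vehicle in the same plate row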). The settings on record: 2C mouse CD8+ T cells, at 7 µM, stronger effect = lower value; double positive events: measured here: CD8+/vesicle+ event percentage.
The target in assay [7] is Integrin beta-1 (Homo sapiens) + Integrin alpha-4 (Homo sapiens) (UniProt P13612+P05556). In words: inhibition of HUTS-21 binding to VLA-4, pilot screen, VLA-4 allosteric modulator project, U937 cells, HUTS-21 mAb, flow cytometry, validation set (AID 2674;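 active = inhibition above 50%, about 3 SD of the validation set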;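 note: antibody binding induced by the VLA-4 ligand LDV present at three times its Kd; 0% = LDV ligand with antibody and no compound and 100% = antibody without LDV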). The note with it: HUTS-21 LIBS mAb binding, at 6.7 µM, stronger effect = higher value, binding induced by LDV ligand.
Assay [8] can be described thus: superoxide lowering in aged yeast cells, pilot screen, validation compound set (AID 2706;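 active = superoxide response below 65% of plate, a cut near 3 SD across the whole screen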;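 note: yeast exposed to compound for one week at 30 degrees C before staining; 100% = mean of all compound wells on the same plate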). The note with it: S. cerevisiae aging, superoxide DHE fluorescence; at 10 µM; stronger effect = lower value.
For assay [9], the target named is Beta-adrenergic receptor kinase 1 (Homo sapiens) (UniProt P25098). Put plainly: GRK2 binders displacing RNA aptamer, biochemical, validation, human GRK2, bead flow cytometry (AID 488806). The note with it: bead-bound GRK2, FAM-aptamer displacement, at 10 µM, stronger effect = higher value.
Assay [10] deals with Beta-2 adrenergic receptor (Homo sapiens) (UniProt P07550). Put plainly: beta2AR agonists driving receptor internalization, pilot screen, cell-based, FAP fluorogen, flow cytometry, validation set (AID 504459;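 active = percent response above 42, roughly 3 SD of non-fluorescent test compounds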;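 note: agonist-driven loss of surface beta2AR via internalization measured by FAP dye flow cytometry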). The note with it: Am2.2-beta2AR cells, FAP surface receptor flow cytometry; at 10 µM; stronger effect = higher value.
Assay [11] has as its target AP-2 complex subunit beta (Homo sapiens) (UniProt P63010). Put plainly: inhibitors of arrestin peptide binding to AP2, pilot screen, biochemical, validation set, GST-AP2 beads, flow cytometry (AID 504541;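 active = inhibition above 54%, about 3 SD of non-fluorescent compounds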;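 note: AP2 carries R879A mutation and is captured from E. coli lysate; bead-bound FITC arrestin peptide fluorescence measuring arrestin peptide binding to AP2; 0% = DMSO wells and 100% = excess unlabeled arrestin peptide control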). The note with it: FITC arrestin peptide, at 10 µM, stronger effect = higher value, AP2 beta2 appendage fragment, R879A mutant.
Assay [12] is described as follows: yeast V-ATPase proton transport modulators, S. cerevisiae, pHLuorin, HTS validation (AID 504600; in the data active = response above about 15%;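 note: plate controls were DMSO for no effect and reference compound for full effect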). The note with it: S. cerevisiae pHLuorin cytosolic pH, at 10 µM, stronger effect = higher value.
In assay [13] the test system is anti-desmoglein-3 scFv antibody binding to human DSG3. In words: inhibitors of anti-DSG3 scFv binding to DSG3, pilot screen, biochemical, validation compound set, bead-based, flow cytometry (AID 588368;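 active = binding below the plate cutoff, the plate median minus 3 SD, with a reading above zero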;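 note: signal is the median channel fluorescence of bead-bound GFP antibody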). The settings on record: Protein G beads, DSG3-Fc, scFv-GFP binding, at 10 µM, stronger effect = lower value.
A short description of assay [14]: inhibitors of fungal efflux pumps CDR1, CDR2, MDR1, pilot screen, validation compound set, multiplex, phenotypic (AID 588506;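 active = efflux inhibition above 0.42, the validation set average plus 4 SD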;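 note: Nile Red retained in cells so higher fluorescence means more efflux inhibition; 0 = negative control wells and 1 = enniatin B 25 µM full block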). The settings on record: S. cerevisiae pump-expressing triplex, Nile Red efflux flow cytometry; at 10 µM; stronger effect = higher value; the pumps come from Candida albicans.
Assay [15] addresses ATP-binding cassette sub-family B member 6 (Homo sapiens) (UniProt Q9NP58). In words: ABCB6 transporter inhibitors, pilot screen, K562-ABCB6 cells, flow cytometry, validation set (AID 588550;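 active = inhibition above the screen-wide mean plus 3 SD, about 51%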;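 note: 0% = DMSO wells and 100% = benzethonium chloride 70 µM positive control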). The note with it: K562-ABCB6 porphyrin accumulation, 1 h, at 10 µM, stronger effect = higher value.
A short description of assay [16]: promoters of myeloid differentiation in arrested cells, primary screen, cell-based, GFP/MAC1 double positive, flow cytometry, validation set (AID 588685;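 active = differentiation response of at least 50%, scaled between solvent and reference control, from cells with both markers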;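 note: compound exposure lasts four days before antibody staining and flow analysis; 0% = DMSO wells and 100% = 5 µM fulvestrant positive control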). The note with it: ER-HoxA9 marrow cells, stronger effect = higher value, normalized: vehicle 0, fulvestrant 100.

One may read the inhibition as the relative decrease from the control value, in per cent.

Inconclusive results are not listed. The source made the active and inactive calls.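 Rule for the calls, unless noted: active = aptamer binding inhibition above 30%, about 3 SD of noise from non-fluorescent compounds; inactive = inhibition at or below 30%.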

Sequence of Beta-2 adrenergic receptor (Homo sapiens) (P07550 whole entry, looked up): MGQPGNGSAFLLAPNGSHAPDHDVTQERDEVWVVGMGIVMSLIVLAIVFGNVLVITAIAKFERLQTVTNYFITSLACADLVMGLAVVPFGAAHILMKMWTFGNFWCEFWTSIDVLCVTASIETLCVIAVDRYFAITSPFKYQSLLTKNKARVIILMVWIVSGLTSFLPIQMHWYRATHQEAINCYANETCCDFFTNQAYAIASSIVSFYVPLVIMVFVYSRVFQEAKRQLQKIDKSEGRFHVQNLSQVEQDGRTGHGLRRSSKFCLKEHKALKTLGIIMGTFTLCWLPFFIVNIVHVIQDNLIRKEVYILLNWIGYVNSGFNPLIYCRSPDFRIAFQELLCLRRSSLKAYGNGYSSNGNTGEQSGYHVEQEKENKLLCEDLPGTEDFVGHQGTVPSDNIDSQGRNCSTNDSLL
Sequence of ATP-binding cassette sub-family B member 6 (Homo sapiens) (Q9NP58 whole entry, looked up): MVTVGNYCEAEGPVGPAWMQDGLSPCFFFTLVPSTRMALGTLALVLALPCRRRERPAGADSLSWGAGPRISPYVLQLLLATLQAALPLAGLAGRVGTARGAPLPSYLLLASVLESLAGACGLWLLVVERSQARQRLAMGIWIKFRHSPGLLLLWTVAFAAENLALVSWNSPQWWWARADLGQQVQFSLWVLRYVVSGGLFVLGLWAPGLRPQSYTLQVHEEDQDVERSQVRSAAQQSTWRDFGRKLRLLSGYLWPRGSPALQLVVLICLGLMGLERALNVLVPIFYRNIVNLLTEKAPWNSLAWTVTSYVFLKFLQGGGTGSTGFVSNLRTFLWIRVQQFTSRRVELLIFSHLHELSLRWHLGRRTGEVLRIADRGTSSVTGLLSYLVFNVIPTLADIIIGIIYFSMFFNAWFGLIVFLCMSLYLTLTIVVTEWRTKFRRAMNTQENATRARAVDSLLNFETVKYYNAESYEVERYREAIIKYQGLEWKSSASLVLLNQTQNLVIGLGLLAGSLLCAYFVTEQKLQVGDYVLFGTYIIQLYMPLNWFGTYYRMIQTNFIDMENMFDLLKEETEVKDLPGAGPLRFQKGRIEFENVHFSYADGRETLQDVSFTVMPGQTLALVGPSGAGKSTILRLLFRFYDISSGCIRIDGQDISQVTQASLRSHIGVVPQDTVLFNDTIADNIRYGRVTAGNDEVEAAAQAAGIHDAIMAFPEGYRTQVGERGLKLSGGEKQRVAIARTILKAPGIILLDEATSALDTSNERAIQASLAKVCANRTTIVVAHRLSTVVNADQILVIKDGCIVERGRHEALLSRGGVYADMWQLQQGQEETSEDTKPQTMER
Sequence of Beta-adrenergic receptor kinase 1 (Homo sapiens) (P25098 whole entry, looked up): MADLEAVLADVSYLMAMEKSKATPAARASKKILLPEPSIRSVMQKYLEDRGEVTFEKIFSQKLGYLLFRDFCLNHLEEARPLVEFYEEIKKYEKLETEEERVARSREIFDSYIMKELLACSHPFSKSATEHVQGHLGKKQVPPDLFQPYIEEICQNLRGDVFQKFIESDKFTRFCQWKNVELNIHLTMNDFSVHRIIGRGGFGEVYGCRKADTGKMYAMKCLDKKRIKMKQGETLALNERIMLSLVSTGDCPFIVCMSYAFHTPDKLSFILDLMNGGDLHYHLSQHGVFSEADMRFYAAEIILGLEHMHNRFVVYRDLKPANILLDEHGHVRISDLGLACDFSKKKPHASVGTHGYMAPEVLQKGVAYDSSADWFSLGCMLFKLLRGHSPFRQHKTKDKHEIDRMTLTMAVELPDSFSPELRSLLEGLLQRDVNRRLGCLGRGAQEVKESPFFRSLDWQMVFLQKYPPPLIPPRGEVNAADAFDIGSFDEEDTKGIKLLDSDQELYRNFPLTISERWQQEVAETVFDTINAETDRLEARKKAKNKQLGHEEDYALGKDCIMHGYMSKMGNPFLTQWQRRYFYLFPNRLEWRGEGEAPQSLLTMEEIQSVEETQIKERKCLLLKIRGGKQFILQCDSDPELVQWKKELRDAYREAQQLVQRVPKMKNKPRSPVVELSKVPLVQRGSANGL
Sequence of Integrin beta-1 (Homo sapiens) + Integrin alpha-4 (Homo sapiens) (P05556 whole entry, looked up): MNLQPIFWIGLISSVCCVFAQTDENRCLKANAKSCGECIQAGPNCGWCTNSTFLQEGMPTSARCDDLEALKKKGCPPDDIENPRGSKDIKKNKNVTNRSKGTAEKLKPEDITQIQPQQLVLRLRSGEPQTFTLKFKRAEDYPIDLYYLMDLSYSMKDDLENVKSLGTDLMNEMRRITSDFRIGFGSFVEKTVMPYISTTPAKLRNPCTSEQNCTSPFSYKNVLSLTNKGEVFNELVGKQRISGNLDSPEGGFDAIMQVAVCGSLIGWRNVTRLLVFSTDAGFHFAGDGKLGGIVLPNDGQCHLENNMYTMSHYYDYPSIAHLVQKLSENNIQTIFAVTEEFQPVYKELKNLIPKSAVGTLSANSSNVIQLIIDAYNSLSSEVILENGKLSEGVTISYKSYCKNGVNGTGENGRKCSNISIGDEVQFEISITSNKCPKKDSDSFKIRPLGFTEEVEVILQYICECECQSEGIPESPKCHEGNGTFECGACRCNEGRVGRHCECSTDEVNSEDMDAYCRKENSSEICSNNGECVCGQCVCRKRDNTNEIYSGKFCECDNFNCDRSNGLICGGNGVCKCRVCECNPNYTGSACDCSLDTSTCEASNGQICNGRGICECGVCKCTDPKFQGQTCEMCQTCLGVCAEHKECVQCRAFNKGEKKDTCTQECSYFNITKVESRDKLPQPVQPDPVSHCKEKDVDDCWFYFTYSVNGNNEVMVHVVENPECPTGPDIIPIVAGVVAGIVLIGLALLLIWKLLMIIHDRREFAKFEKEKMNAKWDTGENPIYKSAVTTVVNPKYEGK
Sequence of Integrin beta-1 (Homo sapiens) + Integrin alpha-4 (Homo sapiens) (P13612 whole entry, looked up): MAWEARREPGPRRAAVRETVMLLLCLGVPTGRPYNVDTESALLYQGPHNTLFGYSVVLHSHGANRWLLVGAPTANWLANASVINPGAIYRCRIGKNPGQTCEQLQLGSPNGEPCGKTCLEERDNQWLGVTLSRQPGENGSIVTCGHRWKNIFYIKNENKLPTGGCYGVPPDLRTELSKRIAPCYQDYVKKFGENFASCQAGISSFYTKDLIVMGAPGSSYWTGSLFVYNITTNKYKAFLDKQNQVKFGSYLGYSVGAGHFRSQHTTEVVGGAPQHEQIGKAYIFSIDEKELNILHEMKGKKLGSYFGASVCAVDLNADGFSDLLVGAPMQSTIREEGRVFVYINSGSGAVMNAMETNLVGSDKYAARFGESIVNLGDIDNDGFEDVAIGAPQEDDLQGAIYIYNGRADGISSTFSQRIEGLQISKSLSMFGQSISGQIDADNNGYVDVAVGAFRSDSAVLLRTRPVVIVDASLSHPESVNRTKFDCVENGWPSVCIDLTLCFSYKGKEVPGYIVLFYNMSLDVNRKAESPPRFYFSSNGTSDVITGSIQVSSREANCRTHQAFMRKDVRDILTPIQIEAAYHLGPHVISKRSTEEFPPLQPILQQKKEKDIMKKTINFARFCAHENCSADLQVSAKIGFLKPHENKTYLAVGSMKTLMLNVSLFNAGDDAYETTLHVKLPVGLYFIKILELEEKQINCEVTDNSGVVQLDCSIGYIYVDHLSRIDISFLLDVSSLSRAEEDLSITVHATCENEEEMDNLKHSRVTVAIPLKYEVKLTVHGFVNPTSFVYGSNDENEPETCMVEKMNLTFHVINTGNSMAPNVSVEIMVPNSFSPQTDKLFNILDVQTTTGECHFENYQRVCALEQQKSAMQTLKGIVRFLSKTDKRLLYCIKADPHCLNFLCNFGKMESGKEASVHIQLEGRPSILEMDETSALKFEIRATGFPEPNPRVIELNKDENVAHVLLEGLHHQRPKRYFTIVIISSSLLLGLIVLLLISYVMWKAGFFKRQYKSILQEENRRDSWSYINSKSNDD
Sequence of AP-2 complex subunit beta (Homo sapiens) (P63010 whole entry, looked up, the tested form may be a part, one chain of several): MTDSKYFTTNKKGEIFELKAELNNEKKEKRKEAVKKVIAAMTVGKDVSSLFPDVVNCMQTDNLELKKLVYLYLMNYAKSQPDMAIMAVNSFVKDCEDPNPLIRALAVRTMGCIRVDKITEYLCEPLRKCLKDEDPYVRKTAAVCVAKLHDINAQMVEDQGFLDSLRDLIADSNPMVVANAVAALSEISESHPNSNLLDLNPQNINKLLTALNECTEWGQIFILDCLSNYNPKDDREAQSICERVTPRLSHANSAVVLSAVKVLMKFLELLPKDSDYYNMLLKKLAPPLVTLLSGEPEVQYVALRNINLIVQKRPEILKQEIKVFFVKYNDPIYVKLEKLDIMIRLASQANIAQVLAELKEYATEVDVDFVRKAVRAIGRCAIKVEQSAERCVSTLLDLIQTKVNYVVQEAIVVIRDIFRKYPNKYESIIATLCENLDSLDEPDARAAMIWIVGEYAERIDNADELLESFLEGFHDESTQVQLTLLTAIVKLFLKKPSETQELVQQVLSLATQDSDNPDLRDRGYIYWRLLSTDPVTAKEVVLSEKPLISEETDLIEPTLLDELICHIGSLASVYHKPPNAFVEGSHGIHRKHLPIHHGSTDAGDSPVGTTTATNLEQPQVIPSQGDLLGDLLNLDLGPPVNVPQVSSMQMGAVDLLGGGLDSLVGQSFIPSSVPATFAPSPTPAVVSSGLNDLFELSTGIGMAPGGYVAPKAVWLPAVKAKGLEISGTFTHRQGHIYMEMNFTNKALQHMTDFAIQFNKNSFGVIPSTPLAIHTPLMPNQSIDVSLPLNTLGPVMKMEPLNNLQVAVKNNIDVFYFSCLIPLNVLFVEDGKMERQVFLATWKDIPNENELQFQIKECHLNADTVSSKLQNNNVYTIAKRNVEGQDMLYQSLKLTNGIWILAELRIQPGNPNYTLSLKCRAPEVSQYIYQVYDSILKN

In the case of `OC12CCCCC1C(c1ccc3c(c1)OCO3)N(Cc1cccc(F)c1)CC2` (stereo not drawn), the percent of DMSO control GFP in [1] was 103% (inactive). Further, the GFP response vs DMSO in [2] was 90.9% (inactive); in [4], 94% (inactive). Further, in [3], the percent response of DMSO control was 113% (inactive). In addition, in assay [5], the GFP response, % of DMSO was 101% (inactive). In assay [6], this molecule had a double positive events of 61.7%. In addition, the vesicle binding response in assay [6] is 234% (inactive). Besides, the inhibition is -5.64% (inactive) in assay [7], 7.03% (inactive) in assay [11] and 0% (inactive) in assay [15]. Further, the superoxide response (% of plate) in assay [8] is 97.9% (inactive). In addition, the aptamer binding inhibition in assay [9] is 3% (inactive). Also, the values for the response in assay [10] and in assay [12] were -6.32% (inactive) and -0.75% (inactive), respectively. In addition, in assay [13], the binding (% of control) is 104% (inactive). In addition, the efflux inhibition (fraction of control) in assay [14] was -0.01 (inactive). Further, in [16], the differentiation response was -10.5% (inactive).

As to `c1ccc(SSc2ccccc2)cc1`, the percent of DMSO control GFP in [1] was 105% (inactive). Moreover, the GFP response vs DMSO in assay [2] is 108% (inactive); in [4], 96.6% (inactive). For the same molecule, the percent response of DMSO control in assay [3] is 118% (inactive). The GFP response, % of DMSO in assay [5] was 103% (inactive). Besides, the double positive events in assay [6] was 62.9%. Also, the vesicle binding response in [6] is 301% (inactive). The inhibition in [7] was -0.45% (inactive); in [11], -24.5% (inactive); in assay [15] it was -6% (inactive). Besides, the superoxide response (% of plate) in assay [8] is 93.6% (inactive). The aptamer binding inhibition in [9] was 2% (inactive). Also, the response in [10] is 1.12% (inactive); in [12], 3.24% (inactive). Also, the binding (% of control) in assay [13] was 93.5% (inactive). Besides, the efflux inhibition (fraction of control) in assay [14] was -0.04 (inactive). The differentiation response in assay [16] was -2.69% (inactive).

Consider `CN1CC2CCCC3(C1)C(=O)NC1(CCCCC1)N=C23` (stereo not drawn), for which, in assay [1], the percent of DMSO control GFP is 105% (inactive). In addition, the GFP response vs DMSO in [2] was 105% (inactive); in assay [4] it was 97.3% (inactive). The percent response of DMSO control in [3] was 111% (inactive). In assay [5], the GFP response, % of DMSO is 107% (inactive). The double positive events in assay [6] turned out to be 58.9%. Also, the vesicle binding response in assay [6] was 281% (inactive). Also, the inhibition in [7] was 3.7% (inactive); in assay [11], -5.67% (inactive); in assay [15], 1% (inactive). Further, the superoxide response (% of plate) in assay [8] was 103% (inactive). Moreover, in [9], the aptamer binding inhibition was 1% (inactive). The response in [10] is -7.22% (inactive); in assay [12], 3.54% (inactive). Further, the binding (% of control) in [13] was 99% (inactive). For the same molecule, the efflux inhibition (fraction of control) in [14] was -0.26 (inactive). In addition, in assay [16], the differentiation response is -6.6% (inactive).

On to `CC(=O)Oc1cc2oc(=O)cc(C)c2cc1OC(C)=O`, for which the percent of DMSO control GFP in [1] was 101% (inactive). For the same molecule, the results for the GFP response vs DMSO in assay [2] and in [4] were 102% (inactive) and 73.5% (inactive), respectively. Besides, the percent response of DMSO control in assay [3] was 99.6% (inactive). In assay [5], the GFP response, % of DMSO was 86% (inactive). In assay [6], this molecule returned a double positive events of 60%. For the same molecule, the vesicle binding response in assay [6] was 207% (inactive). Also, the inhibition is -5.89% (inactive) in assay [7], 3.54% (inactive) in assay [11] and 7% (inactive) in assay [15]. In assay [8], the superoxide response (% of plate) was 102% (inactive). Moreover, in assay [9], the aptamer binding inhibition was 10% (inactive). In addition, the response in [10] was -3.64% (inactive); in [12], 1.09% (inactive). Besides, the binding (% of control) in assay [13] was 101% (inactive). For the same molecule, in assay [14], the efflux inhibition (fraction of control) was 0.08 (inactive). In addition, the differentiation response in assay [16] is -15.2% (inactive).

The values are drawn from PubChem BioAssay.
